SMILES strings stand for the structures. This is part of a sample that, as a whole, favours compounds with a hit. Of some 83,000 tested, about 20% had one in any assay.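 Step 1: grow cells in 96-well plates. Step 2: add test compound at a single concentration. Step 3: incubate 48 h. Step 4: record percent growth.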 Values without a mark were called inactive. Calls of active or inactive are those of the source. How the source made its calls: active means growth percent below 10; inactive means the rest.

Data on nine compounds can be found in PubChem BioAssay (NCI).

Common to all, as to assay: NCI-60 one-dose screen, 48 h (100 = growth as untreated, 0 = no growth, -100 = all killed)
Common to all, as to settings: 10 µM

Test [1] deals with SR leukemia.
In test [2] the test system is RPMI-8226 leukemia.
Test [3] deals with OVCAR-8 ovarian.
The test system of test [4] is OVCAR-5 ovarian.
Test [5] deals with OVCAR-4 ovarian.
Test [6] deals with SK-OV-3 ovarian.
The test system of test [7] is IGROV1 ovarian.
The subject of test [8] is OVCAR-3 ovarian.
In test [9] the test system is HS 578T breast.
Test [10] deals with NCI/ADR-RES ovarian.
Test [11] concerns T-47D breast.
The test system of test [12] is BT-549 breast.
In test [13] the test system is MDA-MB-435 melanoma.
Test [14] deals with SW-620 colon.
Test [15] relates to MCF7 breast.
The subject of test [16] is HCT-116 colon.
Test [17] relates to HCC-2998 colon.
Test [18] has as its system KM12 colon.

For the compound `O=C(CCl)N1c2ccccc2Sc2ccc3ccccc3c21`, the growth was -11.4% (active) in [1]; -47.3% (active) in test [2]; -24.2% (active) in test [3]; 21% in test [4]; -41.9% (active) in test [5]; 17.6% in test [6]. Also, the growth is -71.2% (active) in [7]; -82.5% (active) in test [8]; -0.68% (active) in test [9]; -25.8% (active) in [10]; -68.2% (active) in test [11]; -40.9% (active) in test [12]. Moreover, the growth was -34.7% (active) in test [13]; -65.6% (active) in test [14]; 10% (active) in test [15]; -99.6% (active) in test [16]; -94.4% (active) in test [17]; -77.5% (active) in [18].
As for `O=C(COCc1c(-c2ccccc2)no[n+]1[O-])Nc1nc(-c2ccc(Cl)cc2)cs1`, the growth is 98.2% in [1]; 109% in [2]; 101% in test [3]; 109% in [4]; 111% in test [5]; 95.1% in test [6]. For the same compound, the growth in test [7] was 112%; in test [8], 102%; in [9] it was 99.6%; in test [10], 101%; in [11] it was 103%; in test [12], 102%. Besides, the growth in [13] was 111%; in test [14], 101%; in test [15] it was 96.3%; in test [16], 104%; in test [17] it was 104%; in test [18] it was 101%.
As for `COc1ccc(-c2nnc(COc3ccc(NC(=O)Nc4cccc(C(F)(F)F)c4)cc3F)o2)cc1`, the growth in test [1] was 3.93% (active); in [2], 33.6%; in [3], 49.1%; in [4], 82.5%; in test [5], 61.4%; in test [6] it was 103%. Besides, the growth in test [7] is 68.8%; in test [8], 56.9%; in test [9], 67.3%; in test [10], 54.8%; in test [11], 34.8%; in test [12], 82.7%. Further, the growth in [13] is 61.6%; in test [14] it was 54.3%; in test [15] it was 88.7%; in test [16], 56.7%; in test [17], 50.9%; in test [18], 24%.
Take `Cc1noc(C)c1-c1ccc2nc(NC(=O)[C@H]3CCN(C#N)C3)cn2c1`: the growth in test [1] is 42.3%; in test [2], 97.2%; in test [3] it was 91.6%; in [4] it was 92.7%; in [5], 63.9%; in [6], 103%. Moreover, the growth in test [7] is 82.2%; in test [8], 71.7%; in test [9], 84.4%; in test [10] it was 95.8%; in test [11] it was 54.8%; in test [12], 76.3%. Besides, the growth in test [13] is 81.7%; in test [14], 83.6%; in [15], 71.1%; in test [16], 82.1%; in test [17], 90.4%; in test [18] it was 91.3%.
Consider `C=CCOc1ccc2c(c1)CC[C@@H]1[C@@H]2CC[C@]2(C)C(=O)/C(=N/O)C[C@@H]12`, for which the growth is 7.72% (active) in test [1]; 20.2% in [2]; 70.5% in test [3]; 44.7% in test [4]; 8.34% (active) in test [5]; 81.8% in test [6]. Also, the growth is 0.671% (active) in test [7]; 75.6% in [8]; 35.4% in test [9]; 57.6% in [10]; 22.7% in test [11]; 28.6% in [12]. In addition, the growth was 61.6% in test [13]; 42.5% in [14]; 44.2% in [15]; 12.2% in test [16]; 27% in test [17]; 61.6% in [18].
As for `CCc1nn2c(-c3cc(OC)c(OC)c(OC)c3)c(-c3cc(OC)c(OC)c(OC)c3)nc2s1`, the growth in [1] was 61.9%; in test [2], 71.3%; in [3], 95.6%; in test [4], 90%; in test [5], 72.6%; in test [6] it was 59.5%. For the same compound, the growth in [7] was 88.8%; in [8], 93.4%; in test [9] it was 37.1%; in test [10], 81.7%; in test [11], 81.4%; in [12], 89.6%. Also, the growth in [13] is 83.4%; in test [14], 86.3%; in [15], 57.4%; in test [16], 71.8%; in test [17], 102%; in [18], 100%.
Regarding `N#C/C(=C\N1C(=O)/C(=C/c2cccc([N+](=O)[O-])c2)SC1=S)c1nc2ccccc2s1`, the growth in test [1] was 73.4%; in [2], 60.4%; in [3], 94.7%; in test [4] it was 102%; in [5], 61.4%; in test [6], 77.7%. Besides, the growth in test [7] was 83.7%; in test [8] it was 90.4%; in test [9], 95.9%; in [10], 94.1%; in [11], 54.7%; in [12], 78.3%. For the same compound, the growth in [13] was 76.2%; in test [14], 105%; in test [15] it was 70.9%; in [16] it was 81.6%; in test [17], 100%; in test [18], 81.3%.
Turning to `COc1ccc(/C=C2\SC(=S)N(CCCN3CCOCC3)C2=O)c(OC)c1`, the growth in [1] was 72.5%; in [2], 78.4%; in test [3], 96.1%; in test [4] it was 104%; in test [5], 91.1%; in test [6], 105%. For the same compound, the growth in test [7] was 115%; in test [8], 103%; in [9], 99.1%; in [10], 92.6%; in test [11], 71.2%; in test [12], 96.1%. Besides, the growth was 101% in [13]; 105% in [14]; 76% in [15]; 92.2% in test [16]; 109% in [17]; 97.2% in test [18].
With `COc1ccc(S(=O)(=O)Nc2cc(/C=C\c3cc(OC)c(OC)c(OC)c3)ccc2OC)cc1`, the growth in test [1] was 10.2%; in [2], 7.64% (active); in test [3], 9.01% (active); in test [4] it was 30.7%; in test [5], 34.4%; in test [6], 11.8%. For the same compound, the growth in test [7] is 13.6%; in test [8], -19.8% (active); in test [9] it was 10.6%; in test [10], 11%; in test [11] it was 71.7%; in test [12], 26.9%. Further, the growth in test [13] was -37.9% (active); in test [14] it was 21.3%; in test [15], -9.99% (active); in [16], 4.3% (active); in [17], 16%; in [18] it was -5.35% (active).
